Activity calls are given as the source filed them.
Tests used:
Albumin (Bos taurus) = Albumin (Bos taurus) (UniProt P02769); test: compounds binding labelled BSA control protein – biochemical, small-molecule microarray, Alexa647 label, 635/667 nm fluorescence, artefact control for SMM control protein annotation, profiling panel (AID 1118); settings: BSA-A647 binding, fluorescence 635 nm, higher = more signal;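 further: score merges 667 nm emission intensity and signal-to-noise per printed compound spot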
Albumin (Bos taurus), sequence (P02769 whole entry, looked up): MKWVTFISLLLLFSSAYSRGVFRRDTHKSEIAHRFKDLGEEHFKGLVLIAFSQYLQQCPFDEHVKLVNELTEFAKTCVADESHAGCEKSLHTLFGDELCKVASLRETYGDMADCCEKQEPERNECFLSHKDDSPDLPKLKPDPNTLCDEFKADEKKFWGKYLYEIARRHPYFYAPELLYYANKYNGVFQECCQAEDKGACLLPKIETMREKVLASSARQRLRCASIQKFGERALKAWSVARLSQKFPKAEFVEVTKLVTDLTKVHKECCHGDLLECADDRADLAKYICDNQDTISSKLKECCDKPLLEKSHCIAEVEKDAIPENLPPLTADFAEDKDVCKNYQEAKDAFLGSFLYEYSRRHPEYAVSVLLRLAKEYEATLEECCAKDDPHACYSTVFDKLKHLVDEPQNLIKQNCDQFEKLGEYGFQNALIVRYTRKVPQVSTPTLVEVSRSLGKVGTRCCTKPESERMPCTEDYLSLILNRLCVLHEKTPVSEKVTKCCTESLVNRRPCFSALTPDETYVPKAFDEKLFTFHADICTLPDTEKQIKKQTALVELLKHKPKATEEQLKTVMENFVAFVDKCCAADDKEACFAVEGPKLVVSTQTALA

[1] = probe aXIP binding to arrayed compounds – biochemical, NeuroSMM set, 635/667 nm fluorescence, primary screen (AID 1119); settings: small-molecule microarray, higher = more signal, called active from +8 up or from −8 down;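 further: probe is the protein aXip251-270 applied at 1 µg/mL to compound-printed slides; binding of probe to printed compounds measured as 667 nm fluorescence plus signal to noise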
[2] = probe aNOTCH3 binding on compound microarray – biochemical, small-molecule microarray, 635/667 nm fluorescence, primary screen (AID 1120); settings: higher = more signal;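 further: probe is a biotin-tagged antibody raised against NOTCH3 rather than NOTCH3 protein; score merges spot fluorescence near 667 nm with spot signal to noise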
[3] = probe aNOTCH2 binding on compound microarray – biochemical, small-molecule microarray, 635/667 nm fluorescence, primary screen (AID 1121); settings: higher = more signal;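 further: score merges feature fluorescence read at 667 nm with its signal to noise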
[4] = target: Carbonic anhydrase 2 (Homo sapiens) (UniProt P00918); test: compounds binding carbonic anhydrase 2 – biochemical, small-molecule microarray, Alexa647-labelled CAII, profiling panel (AID 1122); settings: CAII-A647 binding fluorescence, higher = more signal
[5] = COS7 lysate on small-molecule microarray, probe aHis, 635 nm (AID 1123); settings: COS7 cell lysate, fluorescence, higher = more signal;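 further: z-score combines 667nm fluorescence intensity with signal-to-noise per printed compound spot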
[6] = probe aLAP1 signal on lysate-treated microarray – cell lysate, small-molecule microarray, COS7 lysate, primary screen (AID 1124); settings: probe aLAP1, fluorescence, higher = more signal;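 further: lysate comes from COS7 cells expressing LAP1 and is applied at 0.3 µg/mL; score merges spot fluorescence near 667 nm with signal-to-noise over triplicate slides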
Sam68 (KHDRBS1) = test: compounds binding KHDRBS1 protein – biochemical, small-molecule microarray, 635 nm fluorescence, primary screen (AID 1125); settings: higher = more signal;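 further: score merges 667 nm channel intensity with signal to noise over triplicate slides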
[7] = test system: Chordin-like protein 2 (CHRDL2); test: compounds binding chordin-like 2 – biochemical, small-molecule microarray, 635 nm fluorescence, primary screen (AID 1126); settings: fluorescence 635 nm, higher = more signal;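 further: printed compound slides probed with Chrdl2 protein at 4 µg/mL for 1 h at 4 C; score merges 667 nm emission intensity with signal to noise over three replicate slides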
[8] = target: Concanavalin-A (Canavalia ensiformis) (UniProt P02866); test: compounds binding concanavalin A lectin – biochemical, small-molecule microarray, Alexa647 label, 635 nm, artefact control for SMM control protein annotation, primary screen (AID 1127); settings: ConA-A647 binding fluorescence, higher = more signal;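 further: z combines 667 nm emission intensity with signal-to-noise across three replicate slides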
Concanavalin-A (Canavalia ensiformis), sequence (P02866 whole entry, looked up): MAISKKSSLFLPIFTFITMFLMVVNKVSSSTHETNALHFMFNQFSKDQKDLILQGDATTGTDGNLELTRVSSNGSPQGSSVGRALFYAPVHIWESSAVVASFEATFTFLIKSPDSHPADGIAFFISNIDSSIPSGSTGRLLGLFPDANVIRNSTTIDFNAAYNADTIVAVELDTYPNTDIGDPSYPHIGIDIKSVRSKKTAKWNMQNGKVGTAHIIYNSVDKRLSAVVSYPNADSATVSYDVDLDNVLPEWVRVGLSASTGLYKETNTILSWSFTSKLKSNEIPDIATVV

[9] = compounds binding Alexa647 anti-His antibody – biochemical, small-molecule microarray, 635 nm fluorescence, artefact control for SMM control protein annotation, primary screen (AID 1128); settings: higher = more signal;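 further: score merges feature fluorescence with signal-to-noise for each printed compound spot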
[10] = test system: Human papillomavirus type 1a E7 protein (residues 1-88); test: HPV1a E7 small-molecule binders, primary screen, biochemical, small-molecule microarray, residues 1-88, 635 nm (AID 1129); settings: small-molecule microarray binding, fluorescence 635 nm; higher = more signal
[11] = target: Focal adhesion kinase 1 (Homo sapiens) (UniProt Q05397); test: PTK2 protein binding on printed compound slides – biochemical, small-molecule microarray, 635/667 nm fluorescence, BSA, DTT, primary screen (AID 1130); settings: 635 nm fluorescence, higher = more signal;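 further: composite of spot emission at 667 nm and signal to noise over triplicate slides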
Focal adhesion kinase 1 (Homo sapiens), sequence (Q05397 whole entry, looked up): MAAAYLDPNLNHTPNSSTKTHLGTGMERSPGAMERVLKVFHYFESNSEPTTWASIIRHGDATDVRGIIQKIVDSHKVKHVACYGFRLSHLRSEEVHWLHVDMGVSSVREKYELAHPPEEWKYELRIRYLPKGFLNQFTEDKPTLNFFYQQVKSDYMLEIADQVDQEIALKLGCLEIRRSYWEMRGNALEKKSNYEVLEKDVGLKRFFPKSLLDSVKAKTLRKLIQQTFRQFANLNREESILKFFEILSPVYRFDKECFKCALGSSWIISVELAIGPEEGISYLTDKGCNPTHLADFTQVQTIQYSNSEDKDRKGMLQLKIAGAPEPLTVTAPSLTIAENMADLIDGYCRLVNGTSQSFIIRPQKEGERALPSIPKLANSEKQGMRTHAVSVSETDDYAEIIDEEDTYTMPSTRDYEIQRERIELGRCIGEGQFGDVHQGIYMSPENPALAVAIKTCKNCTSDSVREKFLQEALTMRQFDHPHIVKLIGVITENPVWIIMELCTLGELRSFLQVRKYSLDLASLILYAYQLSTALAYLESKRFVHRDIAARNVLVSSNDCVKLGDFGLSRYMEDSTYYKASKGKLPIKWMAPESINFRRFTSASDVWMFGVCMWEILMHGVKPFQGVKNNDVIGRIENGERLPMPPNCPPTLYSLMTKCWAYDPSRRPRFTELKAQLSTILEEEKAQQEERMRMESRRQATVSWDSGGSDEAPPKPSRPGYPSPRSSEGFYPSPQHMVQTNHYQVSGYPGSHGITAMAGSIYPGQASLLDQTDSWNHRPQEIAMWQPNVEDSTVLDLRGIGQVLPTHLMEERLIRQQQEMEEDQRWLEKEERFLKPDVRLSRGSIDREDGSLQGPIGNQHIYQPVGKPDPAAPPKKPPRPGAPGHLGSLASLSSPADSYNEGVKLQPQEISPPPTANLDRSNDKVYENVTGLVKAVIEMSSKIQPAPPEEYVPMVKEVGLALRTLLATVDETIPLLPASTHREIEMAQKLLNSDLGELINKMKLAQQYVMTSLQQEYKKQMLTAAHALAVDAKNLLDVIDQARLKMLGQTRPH

[12] = test system: Fibrinogen (Alexa647-labelled); test: Alexa647-fibrinogen binding to printed small molecules – biochemical, small-molecule microarray, 635/667 nm fluorescence, artefact control for SMM control-protein annotation, profiling panel (AID 1131); settings: fibrinogen-A647 binding fluorescence, higher = more signal;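 further: z-score merges 667 nm fluorescence with per-spot signal-to-noise over triplicate slides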
[13] = target: Follistatin (Homo sapiens) (UniProt P19883); test: FST protein binding to printed compounds – biochemical, small-molecule microarray, 635/667 nm fluorescence, primary screen (AID 1132); settings: 635 nm fluorescence, higher = more signal
Follistatin (Homo sapiens), sequence (P19883 whole entry, looked up): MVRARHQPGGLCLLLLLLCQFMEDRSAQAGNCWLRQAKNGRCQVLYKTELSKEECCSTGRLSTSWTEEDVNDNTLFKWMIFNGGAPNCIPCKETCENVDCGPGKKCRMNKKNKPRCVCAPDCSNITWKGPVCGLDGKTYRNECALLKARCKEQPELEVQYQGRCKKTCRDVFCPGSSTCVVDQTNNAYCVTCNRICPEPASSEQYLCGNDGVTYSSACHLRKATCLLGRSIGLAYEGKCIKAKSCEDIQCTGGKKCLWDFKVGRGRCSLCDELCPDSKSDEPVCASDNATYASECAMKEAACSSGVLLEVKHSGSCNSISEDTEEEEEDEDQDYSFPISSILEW

[14] = target: Fibroblast growth factor 2 (Homo sapiens) (UniProt P09038); test: basic fibroblast growth factor binding to printed compounds – biochemical, small-molecule microarray, 635/667 nm fluorescence, primary screen (AID 1133); settings: FGF2, fluorescence 635/667, higher = more signal
Fibroblast growth factor 2 (Homo sapiens), sequence (P09038 whole entry, looked up): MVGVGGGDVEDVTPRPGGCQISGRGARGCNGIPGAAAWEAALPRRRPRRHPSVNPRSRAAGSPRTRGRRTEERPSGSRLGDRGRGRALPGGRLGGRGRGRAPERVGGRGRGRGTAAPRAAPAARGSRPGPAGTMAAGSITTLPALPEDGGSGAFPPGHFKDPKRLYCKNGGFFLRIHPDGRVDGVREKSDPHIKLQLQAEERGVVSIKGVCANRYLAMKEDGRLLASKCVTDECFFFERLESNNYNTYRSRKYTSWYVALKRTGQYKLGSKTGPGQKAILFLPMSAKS

[15] = JC-1 mitochondrial potential readout, lung cancer cells – cell-based, A549, JC-1 fluorescence, basal, 24 h, 100 nL, profiling panel (AID 1138); settings: higher = more signal;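 further: A549 lung adenocarcinoma cells under basal conditions with no added stimulus; test concentration not given here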
Lefty1 = Lefty1 protein binding to printed compounds – biochemical, small-molecule microarray, 635/667 nm fluorescence, primary screen (AID 1139); settings: fluorescence 635/667, higher = more signal
[16] = test system: wheat germ agglutinin (Triticum aestivum), Alexa647-labelled; test: Alexa647-WGA lectin binding to printed small molecules – biochemical, small-molecule microarray, 635/667 nm fluorescence, artefact control for SMM control-protein annotation, profiling panel (AID 1140); settings: WGA-A647 binding, 635 nm fluorescence, higher = more signal;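 further: score merges 667 nm feature emission with signal to noise over triplicate slides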
[17] = target: Luciferin 4-monooxygenase (Photinus pyralis) (UniProt P08659); test: inhibition of purified Photinus pyralis luciferase – biochemical, luminescence, purified enzyme, 2006 set, primary screen (AID 1141); settings: purified firefly luciferase, SteadyGlo luminescence, 30 min; higher = more signal, called active from +8 up or from −8 down;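 further: cell-free assay with purified firefly luciferase at 100 ng per well in PBS; test concentration not given here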
Luciferin 4-monooxygenase (Photinus pyralis), sequence (P08659 whole entry, looked up): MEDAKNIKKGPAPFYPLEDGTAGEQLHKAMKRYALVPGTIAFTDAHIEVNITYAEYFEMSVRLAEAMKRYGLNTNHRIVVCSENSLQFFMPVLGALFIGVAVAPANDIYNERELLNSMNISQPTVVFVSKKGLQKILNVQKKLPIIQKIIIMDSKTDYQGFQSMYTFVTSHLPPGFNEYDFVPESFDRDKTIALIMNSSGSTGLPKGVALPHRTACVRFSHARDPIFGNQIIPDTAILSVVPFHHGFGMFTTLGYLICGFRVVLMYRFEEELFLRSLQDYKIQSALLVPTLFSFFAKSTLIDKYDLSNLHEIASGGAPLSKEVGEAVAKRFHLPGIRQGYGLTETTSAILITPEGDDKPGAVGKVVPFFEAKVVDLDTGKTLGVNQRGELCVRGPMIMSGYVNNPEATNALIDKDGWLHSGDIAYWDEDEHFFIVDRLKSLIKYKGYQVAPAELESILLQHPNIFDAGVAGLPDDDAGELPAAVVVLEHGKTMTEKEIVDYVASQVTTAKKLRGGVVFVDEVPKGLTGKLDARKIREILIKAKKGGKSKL

Row | SMILES | composite z-score (Albumin (Bos taurus)) | composite Z-score [1] | composite z-score [2] | composite z-score [3] | composite z-score [4] | composite z-score [5] | composite z-score [6] | composite z-score (Sam68 (KHDRBS1)) | composite z-score [7] | composite z-score [8] | composite z-score [9] | composite z-score [10] | composite z-score [11] | composite z-score [12] | composite z-score [13] | composite z-score [14] | z-score [15] | composite z-score (Lefty1) | composite z-score [16] | z-score [17]
1 | COCCOC(=O)N1C(=O)[C@@]2(c3cc(C#CC4(O)CCCCCC4)ccc31)[C@H](C(=O)Nc1nc3ccccc3s1)[C@H]1C(=O)O[C@H](c3ccccc3)[C@H](c3ccccc3)N1[C@@H]2c1ccccc1OCCO | 0.306 | -0.129 (inactive) | -0.0647 | -0.162 | 0.598 | 1.73 | 0.233 | 1.3 | -0.0036 | 1.16 | 2.46 | 1.2 | 0.823 | 0.981 | 1.01 | 1.37 | -1.13 | 0.581 | 1.08 | -3.04 (inactive)
2 | COCCOC(=O)N1C(=O)[C@@]2(c3cc(C#CCCO)ccc31)[C@H](c1ccc(O)cc1)N1[C@H](c3ccccc3)[C@H](c3ccccc3)OC(=O)[C@H]1[C@@H]2C(=O)N1CCN(c2ncccn2)CC1 | 0.435 | 0.982 (inactive) | 1.28 | 0.51 | 0.183 | 2.92 | 0.782 | 1.29 | 0.677 | 1.16 | 1.34 | 1.25 | 1.26 | 0.959 | 1 | 0.986 | 0.00649 | 0.883 | 0.932 | 0.832 (inactive)
3 | CCCC(=O)N(CCc1c[nH]c2ccccc12)[C@@H]1CC(C(=O)NCCO)=C[C@H](Oc2c(I)cc(CO)cc2OC)[C@H]1O | 0.0754 | -0.471 (inactive) | -0.0962 | -0.085 | 0.723 | 0.532 | -0.107 | 0.195 | 0.144 | 0.314 | -0.156 | -0.064 | -0.185 | -1.04 | 0.0919 | 0.289 | 1.13 | 0.0596 | 0.302 | -0.437 (inactive)
4 | C#CCNCc1ccccc1 | -0.172 | 0.204 (inactive) | -0.201 | -0.117 | -0.0848 | -0.0833 | 0.149 | 0.44 | 0.128 | 0.159 | 0.3 | 0.736 | -0.101 | -0.395 | 0.065 | 0.166 | 0.588 | 0.0644 | -0.219 | -0.352 (inactive)
5 | O=C1C2C=CC(C(O)c3cc(C(F)(F)F)cc(C(F)(F)F)c3)N(Nc3ccccc3)C2C(=O)N1c1ccccc1 (stereo not given) | -0.0814 | 0.837 (inactive) | 0.0435 | -0.101 | 0.723 | 2.51 | -0.233 | 1.04 | -0.357 | -0.236 | 0.692 | 1.27 | 0.838 | 0.462 | 0.0145 | -0.601 | -0.424 | 0.192 | 0.173 | -1.47 (inactive)
6 | Cc1ccc(S[C@]2(C(=O)O)CC(=O)N(C(C)C)[C@@H]2c2ccc(CO)cc2)cc1 | 0.07 | 0.264 (inactive) | -0.139 | -0.107 | 0.648 | -0.216 | 1.14 | 0.462 | -0.215 | 0.394 | 0.715 | -0.386 | 0.104 | -0.307 | 0.0281 | -0.129 | -0.233 | -0.0075 | 0.557 | 0.568 (inactive)
7 | COC(=O)c1c2oc(c1C(=O)OC)C(=O)NC1(CCCCC1)c1cn(nn1)C[C@H](Cc1ccccc1)NC(=O)N[C@H](CO)CC2 | 0.692 | 0.992 (inactive) | -0.207 | -0.167 | 0.269 | 1.75 | -0.0871 | 0.789 | 0.296 | 0.91 | 0.842 | 0.494 | 0.244 | 0.94 | 0.437 | 0.0141 | 0.304 | 0.609 | 0.831 | 0.893 (inactive)
8 | COC(=O)[C@]1(CCC(=O)OC(C)(C)C)N=C(c2ccc(OCCCO)cc2)O[C@@H]1c1ccccc1 | 0.0503 | 1.55 (inactive) | 0.0834 | 0.153 | 0.687 | 1.83 | 0.569 | -0.116 | -0.483 | 0.259 | 2.76 | 0.527 | -0.239 | -0.233 | 0.263 | 0.16 | 0.804 | -0.657 | 0.197 | -2.77 (inactive)
9 | CC(C)[Si](C#C[Si](C(C)C)(C(C)C)C(C)C)(O[C@H](C)c1cn(Cc2ccccc2)nn1)C(C)C | 0.551 | -0.539 (inactive) | 0.379 | -0.0956 | 0.48 | 0.664 | 0.177 | 1.03 | 0.289 | 0.598 | 0.386 | 1.01 | 0.677 | 0.872 | 0.509 | 0.427 | 0.0378 | 0.56 | 0.502 | -0.398 (inactive)
10 | COc1cc(CO)cc(I)c1O[C@H]1C=C(C(=O)NCCO)C[C@@H](NC[C@@H]2CCCO2)[C@@H]1O | 0.0917 | -0.791 (inactive) | 0.105 | -0.14 | -0.0877 | -0.0856 | 0.696 | 1.16 | 0.0292 | 0.0446 | 0.296 | 0.63 | 0.106 | 0.346 | 0.323 | 0.599 | 0.452 | 0.831 | 0.483 | 0.758 (inactive)
11 | C[N+](C)(C)CCCC[C@@H]1NC(=O)[C@@H]2C[C@H](C(=O)NCCCCCCNC(=O)CS)[C@H](c3ccc(O)cc3)N2C1=O | 0.303 | 0.0896 (inactive) | -0.443 | -0.115 | 0.82 | 0.443 | 0.596 | -0.731 | -0.377 | 0.871 | 0.271 | -0.982 | -0.531 | -0.33 | 0.0054 | -0.117 | -0.122 | -0.237 | -0.341 | 0.182 (inactive)
